# Assay results from PubChem BioAssay AID1010 (Sanford-Burnham Center for Chemical Genomics, 2008).
# Screen size: about 48,000 compounds; about 160 (0.33%) were called active.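 The calls were made as follows: active = survival measured by cellular ATP above 50% at 15 µg/ml in the first screen; inactive = the rest.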 The full list was thinned out, with actives kept by preference.
# Assay: protection against thapsigargin ER stress killing – CSM14.1 cells, ATP luminescence, primary screen (AID 1010);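 also: cell death triggered by about 15 µM thapsigargin; ATP read 24 h after thapsigargin was added; plate controls were thapsigargin with DMSO for no effect and DMSO without thapsigargin for full effect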
# Settings: CSM14.1 thapsigargin ER stress survival, stronger effect = higher value, screened at 15 µg/mL (by protocol)
row,SMILES,relative survival (cellular ATP)
1,O=C(CCc1ccccc1)Nc1ccccc1-c1ccccc1,2.5% (inactive)
2,CCOc1cccc(-c2cc(C(=O)N3CCCCCC3)c3ccccc3n2)c1,3.9% (inactive)
3,COc1ccc(CCN2C(=O)CC(Cc3ccc(Cl)cc3)C2=O)cc1OC (stereo not given),10.7% (inactive)
4,CCCN1C(=O)c2ccccc2NC1c1ccc(O)c(OC)c1 (stereo not given),-2.6% (inactive)
5,COc1cc(NC(=O)COc2ccc(Br)cc2C(C)(C)C)c(OC)cc1Cl,11.7% (inactive)
6,COc1ccc(C2/C(=C(\O)c3ccc(F)cc3)C(=O)C(=O)N2c2nncs2)cc1 (stereo not given),-1.4% (inactive)
7,CC(=O)N1C(=O)c2cccc3cccc1c23,17.3% (inactive)
8,O=C(O)CCCNC(=O)c1ccccc1NC(=O)c1ccccc1,7.8% (inactive)
9,CC1(C)CC(=O)C2=C(C1)NC1=C(C(=O)CC(C)(C)C1)C2c1ccccc1Cl,9.2% (inactive)
10,CCCOc1ccc(/C=C2\C(=O)NN(c3ccccc3)C2=O)cc1OC,4.3% (inactive)
11,COc1cccc(/C=N/NC(=O)c2cc(-c3ccc4ccccc4c3)n[nH]2)c1,5.9% (inactive)
12,CCCCCCCCC(=O)N/N=C/c1ccsc1C,2.5% (inactive)
13,COc1cc(/C=N/n2cnnc2)cc(Br)c1OCCOc1ccc(C(C)(C)C)cc1,6.5% (inactive)
14,O=C1C=CC(=O)N1Nc1c(Cl)cc(Cl)cc1Cl,-7.8% (inactive)
15,CCOCCOCCN1C(=O)c2ccccc2C1=O,6.5% (inactive)
16,Cc1cc(=O)oc2cc(OCC(=O)OCc3ccccc3)ccc12,1.2% (inactive)
17,COc1cccc(/C=N/N2CCN(Cc3ccc(Cl)cc3)CC2)c1,-4.1% (inactive)
18,COc1ccc(C2CC(=O)C3=C(C2)Nc2ccccc2NC3c2cccc(C)c2)cc1 (stereo not given),102% (active)
19,CN(C1=NS(=O)(=O)c2ccccc21)c1ccccc1,3.5% (inactive)
20,COc1ccc(C2Sc3ccccc3NC3=C2C(=O)c2ccccc23)cc1 (stereo not given),5.1% (inactive)
21,Cn1nc(-c2ccc(Br)cc2)cc1N,-2.2% (inactive)
22,COc1ccc2ccccc2c1-c1cc(C(=O)NN)[nH]n1,-1% (inactive)
23,CN1C(=O)C(=Cc2cc(Br)c(O)c(I)c2)C(=O)N(C)C1=O,-1% (inactive)
24,COC(=O)C(C)NC(=O)CCC1CCCCC1 (stereo not given),4.2% (inactive)
25,CC(=O)Oc1ccc2occ(C(=O)c3ccc(C)cc3)c2c1,-6.1% (inactive)
26,COc1ccc(C2CC(c3cccs3)=NN2c2ccc(F)cc2)cc1OC (stereo not given),3.6% (inactive)
27,CC(C)=N/N=C1/NC(=O)C(CC(=O)Nc2ccc(C)c(C)c2)S1 (stereo not given),2% (inactive)
28,Cc1ccc(Cl)cc1NC1=CC(=O)CC(C)(C)C1,10.7% (inactive)
29,Cc1ccccc1NC(=S)N1CCN(c2cccc(Cl)c2)CC1,6.6% (inactive)
30,COc1cc(/C=C2/NC(=S)NC2=O)ccc1OCc1ccccc1Cl,1.9% (inactive)
